From PubChem
IDH1 R132H inh: human IDH1 R132H inhibition | IDH1-R132H enzyme, NADPH consumption, diaphorase/resazurin fluorescence | O75874 | Potency, µM (titrated, usually from 76.6 µM), for inactives: at the highest dose activity change, negative = inhibition, hits mostly inhibitors | hit rate 0.093% among 390,000; further: on the % scale 0 is the no-effect control and ±100 the full control effect; nearly all actives have a fitted effect of over 65% in size
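IDH1-R132H (0.5 ug/mL dispensed) in pH 7.5 Tris buffer was preincubated 30 min with compound, then given a substrate mix of 0.016 mM NADPH and 2 mM alpha-KG for 80 min at room temperature; remaining NADPH was read by diaphorase/resazurin fluorescence.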
Apoferritin bind: binds horse apoferritin like a general anesthetic; P02791; apoferritin/1-aminoanthracene competitive binding, fluorescence; Potency, µM (highest dose often 77.5 µM), inactives show at the top dose activity change, negative = displacement, usual class: inhibitors; hit rate 0.074% among 350,000; further: on the % scale 0 is the no-effect control and ±100 the full control effect; nearly all actives have a fitted effect of over 20% in size
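Probe: 1-aminoanthracene (50% saturated, PBS). Protein: horse-spleen apoferritin, 10 uM. Incubation: 10 min, room temperature. Detection: 380 nm excitation, 535 nm emission. Analysis: normalized response, four-parameter Hill.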
TrxR1 substrate: is turned over as a substrate by rat TrxR1; hit rate 0.01% among 390,000; O89049; Potency, µM (doses to about 114 µM), without a hit: top-dose activity change, negative = substrate turnover; purified TrxR1 substrate turnover, NADPH consumption readout; further: on the % scale 0 is the no-effect control and ±100 the full control effect; nearly all actives have a fitted effect of over 50% in size
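Rat TrxR1, dispensed at 90 nM, was prereduced with 400 uM NADPH (final) for 5 min at ~22 deg C, then incubated with compound 15 min before 400 uM selenite. A first-read NADPH fluorescence drop versus no-compound background flagged substrates.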
12-LOX inh: ALOX12 (human) lipoxygenase inhibition; P18054; purified 12hLO, xylenol orange hydroperoxide absorbance; Potency, µM (titrated, usually from 108 µM), without a hit: at the highest dose activity change, negative = inhibition, actives largely listed as inhibitors; hit rate 1.1% among 580,000; further: on the % scale 0 is the no-effect control and ±100 the full control effect
Target sequence (P18054 whole entry, looked up): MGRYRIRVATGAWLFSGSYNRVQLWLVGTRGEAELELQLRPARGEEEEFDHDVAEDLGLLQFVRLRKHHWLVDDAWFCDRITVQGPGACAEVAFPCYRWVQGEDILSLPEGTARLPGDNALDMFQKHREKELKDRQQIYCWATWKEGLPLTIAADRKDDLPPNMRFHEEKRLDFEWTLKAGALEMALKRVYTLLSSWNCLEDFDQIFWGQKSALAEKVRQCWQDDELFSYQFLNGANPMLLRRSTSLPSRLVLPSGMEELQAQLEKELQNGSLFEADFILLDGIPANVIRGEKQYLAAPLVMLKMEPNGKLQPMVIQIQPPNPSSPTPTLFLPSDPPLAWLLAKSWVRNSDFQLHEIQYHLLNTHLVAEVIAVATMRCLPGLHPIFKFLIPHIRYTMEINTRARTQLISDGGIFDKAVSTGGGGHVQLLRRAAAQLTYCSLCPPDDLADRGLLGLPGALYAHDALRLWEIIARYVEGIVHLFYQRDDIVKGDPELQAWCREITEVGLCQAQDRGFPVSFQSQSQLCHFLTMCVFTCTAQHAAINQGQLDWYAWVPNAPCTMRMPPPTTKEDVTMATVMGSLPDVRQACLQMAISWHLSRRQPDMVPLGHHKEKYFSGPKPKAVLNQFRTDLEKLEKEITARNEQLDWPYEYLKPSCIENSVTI
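Hydroperoxide product was detected by ferrous iron/xylenol orange as the 573 to 405 nm absorbance ratio. Arachidonic acid at 40 uM (final) was turned over for 30 min at room temperature by 150 nM human 12hLO, pH 7.0 Hepes buffer, after 15 min compound preincubation.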
GRP78 ERSR act: induces the endoplasmic reticulum stress response in human glioma cells; Potency, µM, for the others: at the top dose activation, most hits filed as activators; hit rate 0.02% among 420,000; U87-MG GRP78 promoter luciferase reporter, 16 h; further: series mostly up to about 76 µM; % of control where 0% means no effect; nearly all actives have a fitted effect of over 35% in size
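Stably transfected U87-MG human glioma cells carrying a GRP78-based luminescent sensor were seeded at 1000 cells/well, pin-dosed with compounds and incubated 16 h. Luciferase reagent was then added, and end-point luminescence was read after 10 min at room temperature.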
TrxR1 inh: rat TrxR1 inhibition. O89049. recombinant rTrxR1, NADPH fluorescence consumption, selenite substrate. Potency, µM (series often up to 114 µM), for the others: top-dose activity change, negative = inhibition, hits mostly inhibitors. hit rate 1% among 390,000; further: on the % scale 0 is the no-effect control and ±100 the full control effect; nearly all actives have a fitted effect of over 65% in size
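Rat TrxR1 (90 nM in the dispensed reagent) was pre-reduced with 400 uM NADPH for 5 min at room temperature, then incubated with compound for 15 min. After 400 uM selenite was added, NADPH fluorescence (Ex 340/Em 450 nm) was followed for 8 min.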
Starred values were filed as active, the others as inactive; ? = inconclusive; . = no result shown; [ ] = remark or other dose. Hits are enriched below; roughly 1.7% of the tested compounds scored in any of these assays. The call rests on the fitted dose curve; in most records, active means well fitted curve in the direction sought with a large enough effect; inconclusive means small, poorly fitted or top-dose-only effect, or another doubt; inactive means no such curve, though single readings can be large; an effect the other way counts as inactive or inconclusive. Potency means the concentration at half of the fitted maximal effect.

SMILES	IDH1 R132H inh	Apoferritin bind	TrxR1 substrate	12-LOX inh	GRP78 ERSR act	TrxR1 inh
O=C(NCCCO)c1ccc2nc(-c3ccco3)c(-c3ccco3)nc2c1	17%	129%	-9%	?	-3%	2.8µM*
C=C(C)CSC1=C(C#N)C(c2ccccc2Cl)CC(=O)N1 (centres undefined)	0%	?	-12%	22µM*	-8%	?
CCN(CC)S(=O)(=O)c1ccc(C)c(NS(=O)(=O)c2c(C)c(C)cc(C)c2C)c1	.	.	.	6%	.	.
COc1ccc(-c2nc(CS(=O)CC(=O)NCc3ccc(C)cc3)c(C)o2)cc1OC (centres undefined)	7%	-16%	9%	-28%	-1%	50µM*
Cc1ccc(/C=C2\CCC(C3CCCC3)C2=O)cc1 (centres undefined)	2%	4%	1%	-15%	4%	-3%
Cc1ccc(C(=O)NCC(c2ccco2)N2CCc3ccccc3C2)cc1 (centres undefined)	1%	.	-12%	8.9µM*	-6%	1%
Cc1ccc(C(=O)c2sc(Nc3cccc(Cl)c3C)nc2N)cc1	.	.	.	28µM*	.	.
Cc1cc(C)c(/C=N/Nc2cc(C(F)(F)F)ccc2Cl)c(C)c1	.	.	.	13µM*	.	.
CCn1nc(C)cc1S(=O)(=O)N1CCC2(CC1)NC(=O)CC2C(=O)O (centres undefined)	.	.	.	-2%	.	.
CNC(=O)[C@@H]1CN(C(=O)c2ccc(F)cc2F)C[C@H]1COC	.	.	.	-6%	.	.
C/C(=N/Nc1ccccc1)c1ccc([N+](=O)[O-])cc1	.	.	.	1.6µM*	.	.
CN(Cc1ccccc1C(F)(F)F)C1CCc2ccccc21 (centres undefined)	.	.	.	94%[176 µM]	.	.
OC[C@H]1O[C@@H]2O[C@H]3[C@H](O)[C@@H](O)[C@@H](O[C@H]4[C@H](O)[C@@H](O)[C@@H](O[C@H]5[C@H](O)[C@@H](O)[C@@H](O[C@H]6[C@H](O)[C@@H](O)[C@@H](O[C@H]7[C@H](O)[C@@H](O)[C@@H](O[C@H]8[C@H](O)[C@@H](O)[C@@H](O[C@H]9[C@H](O)[C@@H](O)[C@@H](O[C@H]1[C@H](O)[C@H]2O)O[C@@H]9CO)O[C@@H]8CO)O[C@@H]7CO)O[C@@H]6CO)O[C@@H]5CO)O[C@@H]4CO)O[C@@H]3CO	.	.	.	0%	.	.
CC1(C)CC(=O)C2=C(C1)NC(SCC(=O)Nc1ccccc1)=C(C#N)C21CCCCC1	-2%	-9%	9%[57.1 µM]	0%	-6%	13%[57.1 µM]
COc1ccc(CN2c3c(Br)cccc3C(=O)CS2(=O)=O)cc1	-4%	.	-5%	.	0%	-26%
Fc1cccc(/C=N/Nc2ccc(Cl)c(Cl)c2)c1	.	.	.	5µM*	.	.
O=C(CSc1nc2ccccc2n1CCc1ccccc1)c1ccc(O)c(O)c1	1%	?	9%[57.1 µM]	25µM*	1%	-7%[57.1 µM]
Oc1ccc(-c2nc3ccc4ccccc4c3c3c2CCC3)cc1O	-22%	-17%	0%	2µM*	-14%	-2%
CC(C)CC(=O)/C(=C\c1ccc(Cl)cc1Cl)n1cncn1	-2%	-16%	3%	.	-12%	8.9µM*
Fc1ccc(CNC(=S)NCc2ccc(F)cc2)cc1	16%	-15%	24%	?	0%	27%[57.1 µM]
Cc1ccc(NC(=S)/N=C(\N)Nc2nc(C)c3cc(C)ccc3n2)c(C)c1	-3%	-16%	-4%	?	-4%	4%
CCCCCC1CC(CC(=O)Nc2ccc([N+](=O)[O-])cc2)C(=O)O1 (centres undefined)	4%	16µM*	-10%	-16%	0%	15%
O=C(O)Cn1nc(-c2ccccc2)ccc1=O	8%	0%	-3%[57.1 µM]	?	-5%	5%
CN(C)C[C@@H]1CN(S(C)(=O)=O)C[C@H]1NC(=O)c1ccco1	.	.	.	24%	.	.
O=C(Cc1cccs1)NCCc1noc(-c2cccnc2)n1	.	.	.	45%	.	.
SMILES	IDH1 R132H inh	Apoferritin bind	TrxR1 substrate	12-LOX inh	GRP78 ERSR act	TrxR1 inh
CC(=O)Nc1ccc(S(=O)(=O)c2cc(O)ccc2O)cc1	6%	-2%	-1%	?	-1%	18µM*
CCCc1nnc(NC(=S)Nc2ccccc2)s1	4%	-7%	-4%[57.1 µM]	-19%	1%	-11%[57.1 µM]
COc1ccc(C(=O)N2CCCCCNC(=O)[C@@H]3CCC[C@@H]32)c(OC)n1	.	.	.	18%	.	.
CC(=O)OCC1=C[C@H]2[C@@H]3C(C)(C)[C@]3(OC(C)=O)C[C@@H](C)[C@]2(O)[C@@H]2C=C(C)C(=O)[C@@]2(O)C1	.	2%	.	.	1%	.
COC(=O)c1c(NC(=O)c2cccc(C)c2)sc(C(=O)Nc2ccccc2)c1C	.	.	.	31%	.	.
CCOC(=O)CNc1nnc(SCC(=O)OCC)[nH]c1=O	9%	-7%	6%	2%	-15%	10µM*
Cc1ccc2ncnc(NCc3ccco3)c2c1	.	.	-4%	.	-5%	79µM*
O=C(C1CC1)N1C[C@@H]2OCC(=O)N(CC3CC3)[C@@H]2C1	.	.	.	24%[176 µM]	.	.
Cc1ccc(C2C3=C(CC(C)(C)CC3=O)Nc3onc(C)c32)cc1 (centres undefined)	0%	10%	46%[57.1 µM]	-27%	-7%	-13%[57.1 µM]
CCCS(=O)(=O)c1ncc(Cl)c(C(=O)N2CCN(c3ccc(OC)cc3)CC2)n1	6%	-20%	5%[57.1 µM]	?	-11%	8.9µM*
Cc1ccc2c(=O)c(-c3nc(-c4cccc(F)c4)no3)cn(CC(=O)NCc3ccco3)c2n1	.	.	.	10µM*	.	.
F[B-](F)(F)c1cncnc1	.	.	.	104%	.	.
O=C(NCCc1ccncc1)[C@@H]1[C@@H](CO)[C@@H]2Cn3c(cccc3=O)[C@H]1N2Cc1ccccc1F	.	.	.	-15%	.	.
CC/C(=N/Nc1cccc(C)c1)c1cnnc(SC)n1	4%	-11%	-16%	7.9µM*	-2%	-4%
Cn1ccsc1=NC(=O)c1ccc(S(C)(=O)=O)c([N+](=O)[O-])c1	0%	1%	-13%	5%	?	56µM*
CC1CCN(c2ccccc2NC(=S)NC(=O)C(C)(C)C)CC1	-3%	-7%	0%	40µM*	-1%	9%
Cc1ccc(C(=O)N2CCC3(CC2)NC(=O)N(c2cccc(F)c2)N3)cc1	.	.	.	2.5µM*	.	.
CC(=O)c1c[nH]c2cc(F)ccc12	.	.	.	3%	.	.
COc1ccc(C)cc1NC(=O)C(C)N1CCOCC1 (centres undefined)	-1%	-3%	6%	11µM*	-2%	26%
c1ccc(-c2nc3nc4ccccc4nc3n2Cc2ccco2)cc1	10%	?	9%[57.1 µM]	0%	-3%	32µM*
